Laboratory results reported in PubChem BioAssay (NCATS).
“And” between values parts separate entries of the source, which are not always exact repeats. Equal values may be shown once. Records with an inconclusive call do not appear. Entries that show only a call come without a potency. Values without a mark were called inactive. The source made the active and inactive calls. Calls follow the shape of the dose curve; as a rule, active = well fitted inhibition curve with a large enough effect; inconclusive = small, poorly fitted or top-dose-only effect; inactive = flat fitted curve, though single readings scatter.

Key:
[1] = test system: Dd2; experiment: qHTS profiling for inhibitors of Plasmodium falciparum proliferation (AID 504749); conditions: P. falciparum in erythrocytes, SYBR Green DNA, 72 h; series mostly up to 28.7 µM
Procedure, shortened: (§1)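 Readout was DNA-dye fluorescence from lysed cultures, ex 485/em 535 nm. Parasitized red cells had grown 72 h with compound; data scaled between 0.29 uM artemisinin and DMSO wells and corrected using vehicle-only plates.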

[2] = test system: ECU; experiment: as above; conditions: P. falciparum in erythrocytes, SYBR Green DNA, 72 h; series mostly up to 28.7 µM
Procedure, shortened: as §1

[3] = test system: FAB9; experiment: as above; conditions: P. falciparum in erythrocytes, SYBR Green DNA, 72 h; series mostly up to 28.7 µM
Procedure, shortened: as §1

[4] = test system: GB4; experiment: as above; conditions: P. falciparum in erythrocytes, SYBR Green DNA, 72 h; series mostly up to 28.7 µM
Procedure, shortened: as §1

[5] = test system: HB3; experiment: as above; conditions: P. falciparum in erythrocytes, SYBR Green DNA, 72 h; series mostly up to 28.7 µM
Procedure, shortened: as §1

[6] = test system: ICS; experiment: as above; conditions: P. falciparum in erythrocytes, SYBR Green DNA, 72 h; series mostly up to 28.7 µM
Procedure, shortened: as §1

[7] = test system: JCK; experiment: as above; conditions: P. falciparum in erythrocytes, SYBR Green DNA, 72 h; series mostly up to 28.7 µM
Procedure, shortened: as §1

[8] = test system: N140; experiment: as above; conditions: P. falciparum in erythrocytes, SYBR Green DNA, 72 h; series mostly up to 28.7 µM
Procedure, shortened: as §1

[9] = test system: P93_24; experiment: as above; conditions: P. falciparum in erythrocytes, SYBR Green DNA, 72 h; series mostly up to 28.7 µM
Procedure, shortened: as §1

[10] = test system: P94_40; experiment: as above; conditions: P. falciparum in erythrocytes, SYBR Green DNA, 72 h; series mostly up to 28.7 µM
Procedure, shortened: as §1

[11] = test system: PAD; experiment: as above; conditions: P. falciparum in erythrocytes, SYBR Green DNA, 72 h; series mostly up to 28.7 µM
Procedure, shortened: as §1

[12] = test system: PC15; experiment: as above; conditions: P. falciparum in erythrocytes, SYBR Green DNA, 72 h; series mostly up to 28.7 µM
Procedure, shortened: as §1

[13] = test system: PC26; experiment: as above; conditions: P. falciparum in erythrocytes, SYBR Green DNA, 72 h; series mostly up to 28.7 µM
Procedure, shortened: as §1

[14] = test system: PC49; experiment: as above; conditions: P. falciparum in erythrocytes, SYBR Green DNA, 72 h; series mostly up to 28.7 µM
Procedure, shortened: as §1

[15] = test system: SC27B; experiment: as above; conditions: P. falciparum in erythrocytes, SYBR Green DNA, 72 h; series mostly up to 28.7 µM
Procedure, shortened: as §1

[16] = test system: TAB109; experiment: as above; conditions: P. falciparum in erythrocytes, SYBR Green DNA, 72 h; series mostly up to 28.7 µM
Procedure, shortened: as §1

[17] = test system: TAB113; experiment: as above; conditions: P. falciparum in erythrocytes, SYBR Green DNA, 72 h; series mostly up to 28.7 µM
Procedure, shortened: as §1

[18] = test system: TAB165; experiment: as above; conditions: P. falciparum in erythrocytes, SYBR Green DNA, 72 h; series mostly up to 28.7 µM
Procedure, shortened: as §1

[19] = test system: W2; experiment: as above; conditions: P. falciparum in erythrocytes, SYBR Green DNA, 72 h; series mostly up to 28.7 µM
Procedure, shortened: as §1

[20] = test system: CRL-7250; experiment: Cytotoxic Profiling of Annotated Libraries Using Quantitative High-Throughput Screening (AID 1296008); conditions: Five cell lines viability, CellTiter-Glo ATP luminescence, 48-72 h; max response: stronger effect = lower value
Procedure, shortened: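 Cells exposed to compounds for 48 or 72 hr at 37 degrees Celsius. Viability read as ATP-coupled luminescence with CellTiter-Glo after 10 min at room temperature.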
Also: nearly all actives have a fitted effect of over 60% in size.
Potency is read from the fitted curve at half-maximal effect.

CC(C)C(=O)Nc1ccc([N+](=O)[O-])c(C(F)(F)F)c1
Potency [1]: inactive
Potency [2]: inactive
Potency [3]: inactive
Potency [4]: inactive
Potency [5]: inactive
Potency [6]: inactive
Potency [7]: inactive
Potency [8]: inactive
Potency [9]: inactive
Potency [10]: inactive
Potency [11]: inactive
Potency [12]: inactive
Potency [13]: inactive
Potency [14]: inactive
Potency [15]: inactive
Potency [16]: inactive
Potency [17]: inactive
Potency [18]: inactive
Potency [19]: inactive
max response [20]: -19.8%

Nc1nnc(-c2cccc(Cl)c2Cl)c(N)n1
Potency [1]: inactive
Potency [2]: inactive
Potency [3]: inactive
Potency [4]: inactive
Potency [5]: inactive
Potency [6]: inactive
Potency [7]: inactive
Potency [8]: inactive
Potency [9]: inactive
Potency [10]: inactive
Potency [11]: inactive
Potency [12]: inactive
Potency [13]: inactive
Potency [14]: inactive
Potency [15]: inactive
Potency [16]: inactive
Potency [17]: inactive
Potency [18]: inactive
Potency [19]: inactive
max response [20]: -7.91% and -8.11%

CC(C)Cc1ccc(C(C)C(=O)O)cc1 (configuration not stated)
Potency [1]: inactive
Potency [2]: inactive
Potency [3]: inactive
Potency [4]: inactive
Potency [5]: inactive
Potency [6]: inactive
Potency [7]: inactive
Potency [8]: inactive
Potency [9]: inactive
Potency [10]: inactive
Potency [11]: inactive
Potency [12]: inactive
Potency [13]: inactive
Potency [14]: inactive
Potency [15]: inactive
Potency [16]: inactive
Potency [17]: inactive
Potency [18]: inactive
Potency [19]: inactive
max response [20]: -13.3% and 3.74%

CN1CCC(=C2c3ccccc3CC(=O)c3sccc32)CC1
Potency [1]: 4470 nM (active)
Potency [2]: 7080 nM (active)
Potency [3]: 6310 nM (active)
Potency [4]: 1510 nM (active)
Potency [5]: inactive
Potency [12]: inactive
Potency [14]: inactive
Potency [19]: 1200 nM (active)
max response [20]: 4.7% and -3.04%

NS(=O)(=O)c1cc2c(cc1Cl)NCNS2(=O)=O
Potency [1]: inactive
Potency [2]: inactive
Potency [3]: inactive
Potency [4]: inactive
Potency [5]: inactive
Potency [6]: inactive
Potency [7]: inactive
Potency [8]: inactive
Potency [9]: inactive
Potency [10]: inactive
Potency [11]: inactive
Potency [12]: inactive
Potency [13]: inactive
Potency [14]: inactive
Potency [15]: inactive
Potency [16]: inactive
Potency [17]: inactive
Potency [18]: inactive
Potency [19]: inactive
outcome [20]: inactive

CS(=O)(=O)Nc1ccc([N+](=O)[O-])cc1Oc1ccccc1
Potency [1]: inactive
Potency [2]: inactive
Potency [3]: inactive
Potency [4]: inactive
Potency [5]: inactive
Potency [6]: inactive
Potency [7]: inactive
Potency [8]: inactive
Potency [9]: inactive
Potency [10]: inactive
Potency [11]: inactive
Potency [12]: inactive
Potency [13]: inactive
Potency [14]: inactive
Potency [15]: inactive
Potency [16]: inactive
Potency [17]: inactive
Potency [18]: inactive
Potency [19]: inactive
max response [20]: -4.36% and 1.83%

NC(=O)OCC(COC(N)=O)c1ccccc1
Potency [1]: inactive
Potency [2]: inactive
Potency [3]: inactive
Potency [4]: inactive
Potency [5]: inactive
Potency [6]: inactive
Potency [7]: inactive
Potency [8]: inactive
Potency [9]: inactive
Potency [10]: inactive
Potency [11]: inactive
Potency [12]: inactive
Potency [13]: inactive
Potency [14]: inactive
Potency [15]: inactive
Potency [16]: inactive
Potency [17]: inactive
Potency [18]: inactive
max response [20]: 2.98% and -7.95%

Clc1ccc2nsnc2c1NC1=NCCN1
Potency [1]: inactive
Potency [2]: inactive
Potency [3]: inactive
Potency [4]: inactive
Potency [5]: inactive
Potency [6]: inactive
Potency [7]: inactive
Potency [8]: inactive
Potency [9]: inactive
Potency [10]: inactive
Potency [11]: inactive
Potency [12]: inactive
Potency [13]: inactive
Potency [14]: inactive
Potency [15]: inactive
Potency [16]: inactive
Potency [17]: inactive
Potency [18]: inactive
Potency [19]: inactive
max response [20]: 0.544% and 2.61%

COC(=O)Nc1nc2ccc(C(=O)c3cccs3)cc2[nH]1
Potency [1]: inactive
Potency [2]: inactive
Potency [3]: inactive
Potency [4]: inactive
Potency [5]: inactive
Potency [6]: inactive
Potency [7]: inactive
Potency [8]: inactive
Potency [9]: inactive
Potency [10]: inactive
Potency [11]: inactive
Potency [12]: inactive
Potency [13]: inactive
Potency [14]: inactive
Potency [15]: inactive
Potency [16]: inactive
Potency [17]: inactive
Potency [18]: inactive
Potency [20]: 46.9 nM (active) and 188 nM (active)

CCOC(=O)C(C)(C)Oc1ccc(Cl)cc1
Potency [1]: inactive
Potency [2]: inactive
Potency [3]: inactive
Potency [4]: inactive
Potency [5]: inactive
Potency [6]: inactive
Potency [7]: inactive
Potency [8]: inactive
Potency [9]: inactive
Potency [10]: inactive
Potency [11]: inactive
Potency [12]: inactive
Potency [13]: inactive
Potency [14]: inactive
Potency [15]: inactive
Potency [16]: inactive
Potency [17]: inactive
Potency [18]: inactive
Potency [19]: inactive
max response [20]: 2.19% and -5.27%

Clc1ccccc1C(c1ccccc1)(c1ccccc1)n1ccnc1
Potency [1]: 708 nM (active)
Potency [2]: 158 nM (active)
Potency [3]: 1780 nM (active)
Potency [4]: 809 nM (active)
Potency [5]: 501 nM (active)
Potency [6]: 126 nM (active)
Potency [7]: 708 nM (active)
Potency [8]: 224 nM (active)
Potency [9]: 126 nM (active)
Potency [10]: 631 nM (active)
Potency [11]: 355 nM (active)
Potency [12]: 1000 nM (active)
Potency [13]: 572 nM (active)
Potency [14]: 1000 nM (active)
Potency [15]: 398 nM (active)
Potency [16]: 794 nM (active)
Potency [17]: 631 nM (active)
Potency [18]: 100 nM (active)
Potency [19]: 405 nM (active)
max response [20]: -11.6% and -17.2%
